# Laboratory results from PubChem BioAssay (Tox21).
# Values without a mark were called inactive. Inconclusive results are not listed. Where a call stands in place of a potency, no number is given. Active and inactive are the calls of the source. Unless noted, calls come from the whole dose curve; as a rule, active = well fitted curve in the direction sought with a large enough effect in the repeat runs; inconclusive = weak or mixed curves; inactive = no such curve, though single readings can be large; an effect the other way counts as inactive or inconclusive.
# Columns and labels:
# [1] = target: Nuclear receptor subfamily 1 group I member 3 (Homo sapiens) (UniProt Q14994); assay: qHTS assay to identify small molecule agonists of the constitutive androstane receptor (CAR) signaling pathway (AID 1224839);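 note: HepG2 cells stably carrying human CAR and a CYP2B6 luciferase reporter; series mostly up to about 92 µM; nearly all actives have a fitted effect of over 15% in size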
# Nuclear receptor subfamily 1 group I member 3 (Homo sapiens), sequence (Q14994 whole entry, looked up): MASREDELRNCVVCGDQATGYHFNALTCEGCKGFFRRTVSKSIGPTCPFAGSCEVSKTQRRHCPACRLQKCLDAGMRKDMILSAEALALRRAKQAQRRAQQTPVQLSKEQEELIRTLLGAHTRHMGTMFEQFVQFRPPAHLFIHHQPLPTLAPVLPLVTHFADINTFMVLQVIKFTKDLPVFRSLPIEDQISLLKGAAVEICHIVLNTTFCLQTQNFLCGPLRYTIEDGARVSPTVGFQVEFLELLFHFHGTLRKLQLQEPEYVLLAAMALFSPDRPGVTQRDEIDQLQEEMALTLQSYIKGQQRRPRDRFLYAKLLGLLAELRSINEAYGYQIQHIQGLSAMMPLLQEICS
# How it was run: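 Luminescent ONE-Glo read-out after 24 hr, 37 C exposure of double-stable HepG2-CYP2B6-hCAR reporter cells to a 15-point compound series, in the presence of 0.75 uM PK11195 (final).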
# [2] = qHTS assay to identify small molecule agonists of the estrogen related receptor signaling pathway with the pleiotropic PPARgamma coactivator (PGC) from Tox21 10K library (AID 1224842); note: nearly all actives have a fitted effect of over 15% in size
# How it was run: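 PGC/ERR reporter cells (NTP line) were seeded 2,000 per well, rested 6 h at 37 C/5% CO2, then pin-dosed with compounds in DMSO for 18 h at 37 C; luciferase read by One-Glo luminescence after 30 min at room temperature.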
# [3] = target: Thyrotropin receptor (Homo sapiens) (UniProt P16473); assay: qHTS assay to identify small molecule agonists of the thyroid stimulating hormone receptor (TSHR) signaling pathway (AID 1224843; calls by dose curve; note: nearly all actives have a fitted effect of over 45% in size)
# Thyrotropin receptor (Homo sapiens), sequence (P16473 whole entry, looked up): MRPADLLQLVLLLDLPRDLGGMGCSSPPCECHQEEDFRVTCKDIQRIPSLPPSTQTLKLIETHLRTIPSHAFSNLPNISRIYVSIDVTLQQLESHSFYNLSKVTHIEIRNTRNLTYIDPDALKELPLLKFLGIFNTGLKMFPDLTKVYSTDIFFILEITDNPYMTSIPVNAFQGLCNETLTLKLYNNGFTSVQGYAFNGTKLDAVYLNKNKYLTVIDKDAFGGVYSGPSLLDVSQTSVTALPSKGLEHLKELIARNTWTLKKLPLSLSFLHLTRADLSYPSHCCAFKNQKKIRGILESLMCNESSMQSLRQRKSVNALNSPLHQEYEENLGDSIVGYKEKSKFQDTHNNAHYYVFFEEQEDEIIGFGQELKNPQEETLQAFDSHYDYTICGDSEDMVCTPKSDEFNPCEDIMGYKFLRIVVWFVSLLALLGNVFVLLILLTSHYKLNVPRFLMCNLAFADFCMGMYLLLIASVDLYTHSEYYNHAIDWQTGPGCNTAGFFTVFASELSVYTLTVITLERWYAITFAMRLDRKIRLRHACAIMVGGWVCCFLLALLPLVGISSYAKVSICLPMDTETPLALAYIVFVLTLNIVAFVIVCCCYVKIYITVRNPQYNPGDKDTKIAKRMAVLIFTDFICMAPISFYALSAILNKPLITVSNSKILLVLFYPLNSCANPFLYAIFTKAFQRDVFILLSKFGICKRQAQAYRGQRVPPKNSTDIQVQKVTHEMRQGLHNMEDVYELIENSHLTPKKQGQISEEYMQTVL
# How it was run: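 TSHR-expressing HEK293 cells (800 per well) were exposed to compounds for 30 min at room temperature. cAMP was then detected by HTRF competition with cAMP-d2 and anti-cAMP cryptate, read after 1 h at room temperature. Fifteen concentrations, triplicate.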
# [4] = qHTS assay to identify small molecule agonists of the hypoxia (HIF-1) signaling pathway - cell viability counter screen (AID 1224844; calls by dose curve; note: nearly all actives have a fitted effect of over 50% in size)
# How it was run: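 Luminescent ATP content (CellTiter-Glo, 30 min, room temperature) served as the viability measure in HRE-bla ME-180 cells exposed to compounds for 17 hrs in low-serum medium (0.5% dialyzed FBS).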
# [5] = qHTS assay to identify small molecule agonists of H2AX (AID 1224845; active = well fitted activation curve with a large enough effect in the signal ratio in the repeat runs, not every such curve was filed as active; the % refers to the signal ratio)
# How it was run: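 Wild-type CHO-K1 cells plated overnight, then exposed 3 hr at 37C to compounds at 15 concentrations (0.76% DMSO). Lysed, then HTRF anti-pH2AX(S139)-cryptate/anti-H2AX-d2 detection after 24 hr at room temperature; emissions 665 and 620 nm.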
# [6] = qHTS assay to identify small molecule agonists of H2AX - cell viability counter screen (AID 1224847; calls by dose curve; note: top concentration of the series differs between compounds; nearly all actives have a fitted effect of over 30% in size)
# How it was run: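 Counter-screen for viability: CellTiter-Glo ATP luminescence read after 3 h compound treatment (15-point titration, 0.76% DMSO final) of CHO-K1 cells at 37C, with 30 min room-temperature reagent incubation.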
# [7] = qHTS assay to identify small molecule antagonists of the estrogen related receptor (ERR) signaling pathway from Tox21 library (AID 1224848); note: nearly all actives have a fitted effect of over 50% in size; note: potency is the fitted concentration of half-maximal effect
# How it was run: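 Cells: ERR line, 2,000/well; 6 h preincubation 37 C/5% CO2. Cpd in DMSO via pin tool; 18 h, 37 C. ONE-Glo, 30 min RT, luminescence.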
# [8] = qHTS assay to identify small molecule agonists of the estrogen related receptor (ERR) signaling pathway from Tox21 library (AID 1224849; calls by dose curve; note: nearly all actives have a fitted effect of over 15% in size)
# How it was run: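 We plated ERR reporter cells, waited 6 h, added compounds in DMSO by pin tool and incubated them 18 h at 37 C. ONE-Glo was then added and luminescence read after 30 min.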
# [9] = qHTS RealTime-Glo MT Cell Viability Assay in HepG2 cells - 24 hour (AID 1224867); note: nearly all actives have a fitted effect of over 50% in size
# How it was run: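 Tox21 10K library screened in qHTS format on HepG2 cells carrying RealTime-Glo reagents. Compounds were added after a 5 h preincubation, and the luminescent signal from continuous culture was measured repeatedly during 40 h treatment.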
# [10] = qHTS RealTime-Glo MT Cell Viability Assay in HEK293 cells - 32 hour (AID 1224868); note: top concentration of the series differs between compounds; nearly all actives have a fitted effect of over 50% in size
# How it was run: (§1)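 Luminescence generated by NanoLuc from substrate produced by living HEK293 cells served as the viability signal. Each value reflects the reading at its stated time point during continuous 40 h compound exposure at 37 C.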
# [11] = A CellTox Green Cytotoxicity Assay to monitor cytotoxicity in HEK293 cells - 0 hour (AID 1224869); note: nearly all actives have a fitted effect of over 50% in size
# How it was run: (§2)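 Each value comes from one timepoint of a single continuous run in which HEK293 cells with CellTox Green were exposed to compound for up to 40 h at 37 C, dye fluorescence rising with cell death.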
# [12] = qHTS RealTime-Glo MT Cell Viability Assay in HepG2 cells - 40 hour (AID 1224870); note: nearly all actives have a fitted effect of over 50% in size
# How it was run: (§3)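 HepG2 cells mixed with RealTime-Glo MT reagents (NanoLuc plus cell-permeant prosubstrate) were seeded at 600 cells/well, incubated 5 h at 37 C/5% CO2, then pinned with compounds in DMSO; nonlytic luminescence tracked viability during 40 h treatment.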
# [13] = A CellTox Green Cytotoxicity Assay to monitor cytotoxicity in HEK293 cells - 40 hour (AID 1224871); note: nearly all actives have a fitted effect of over 45% in size
# How it was run: as §2
# [14] = qHTS RealTime-Glo MT Cell Viability Assay in HEK293 cells - 16 hour (AID 1224872)
# How it was run: as §1
# [15] = qHTS RealTime-Glo MT Cell Viability Assay in HepG2 cells - 8 hour (AID 1224873); note: nearly all actives have a fitted effect of over 55% in size
# How it was run: as §3
# [16] = qHTS RealTime-Glo MT Cell Viability Assay in HEK293 cells - 40 hour (AID 1224874); conditions: RealTime-Glo luminescence; max response: stronger effect = lower value; note: nearly all actives have a fitted effect of over 50% in size
# How it was run: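 qHTS format; HEK293 cells with NanoLuc/prosubstrate reagent, 37 C/5% CO2 for 5 h pre-dosing; compounds 23 nL in DMSO; luminescence at each time point reflects viable cells.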
# [17] = A CellTox Green Cytotoxicity Assay to monitor cytotoxicity in HEK293 cells - 24 hour (AID 1224875); note: series mostly up to about 77 µM; nearly all actives have a fitted effect of over 45% in size
# How it was run: as §2
# [18] = qHTS assay to identify small molecule antagonists of the estrogen related receptor signaling pathway with the pleiotropic PPARgamma coactivator (PGC) from Tox21 10K library - cell viability counter screen (AID 1224840; active = well fitted cell-killing curve with a large enough effect in the repeat runs, not every such curve was filed as active; note: nearly all actives have a fitted effect of over 40% in size)
# How it was run: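 Compounds in DMSO, alongside positive and negative controls, were pinned onto PGC/ERR cells (2,000 per well). Exposure lasted 17.5 hours at 37 C, followed by a 30-minute CellTiter-Fluor incubation and fluorescence reading.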
# [19] = qHTS assay to identify small molecule antagonists of the estrogen related receptor signaling pathway with the pleiotropic PPARgamma coactivator (PGC) from Tox21 10K library (AID 1224841; call rule not given here; note: potency is the fitted concentration of half-maximal effect)
# How it was run: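 Compound exposure ran 18 hours at 37 C in PGC/ERR cells (2,000/well) that had first rested 6 hours in a 37 C/5% CO2 incubator. Luciferase activity was then detected with One-Glo after a 30-minute room-temperature step.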
# [20] = qHTS assay to identify small molecule agonists of the hypoxia (HIF-1) signaling pathway (AID 1224846; active = well fitted activation curve with a large enough effect in the signal ratio in the repeat runs, not every such curve was filed as active; the % refers to the signal ratio)
# How it was run: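 Measured by blue/green FRET after loading CCF4-AM: beta-lactamase expressed from a hypoxia response element in ME-180 cells. Test agents were delivered in DMSO and left 17 hrs; cells had been plated 5 hrs earlier in low-serum (0.5% dialyzed FBS) medium.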
Compound,Potency [1],outcome [2],outcome [3],outcome [4],outcome [5],Potency [6],Potency [7],outcome [8],outcome [9],Potency [10],Potency [11],outcome [12],Potency [13],Potency [14],outcome [15],max response [16] [%],Potency [17],outcome [18],Potency [19],outcome [20]
CC(C)(CO)[C@@H](O)C(=O)NCCCO,inactive,inactive,inactive,inactive,inactive,inactive,inactive,inactive,inactive,inactive,inactive,inactive,inactive,inactive,inactive,4,inactive,,,
CCCCCCCCCCCCCCCCCCN(C)C,,inactive,inactive,inactive,inactive,inactive,inactive,inactive,inactive,inactive,inactive,inactive,,inactive,inactive,0.677,,inactive,inactive,inactive
O=C(COCCOCCOCC(=O)Nc1c(I)cc(I)c(C(=O)O)c1I)Nc1c(I)cc(I)c(C(=O)O)c1I,,inactive,inactive,inactive,inactive,,inactive,inactive,inactive,inactive,,inactive,,inactive,inactive,3.14,,inactive,inactive,inactive
O=C(O)CCNC(=O)c1ccccc1,,inactive,inactive,inactive,inactive,inactive,inactive,inactive,inactive,inactive,inactive,inactive,inactive,inactive,inactive,-0.231,inactive,inactive,inactive,
C=CCOc1c(Br)cc(C(C)(C)c2cc(Br)c(OCC=C)c(Br)c2)cc1Br,,inactive,inactive,inactive,inactive,inactive,29.9 µM (active),inactive,,,inactive,inactive,inactive,inactive,inactive,14.4,inactive,inactive,26.6 µM (active),inactive
CCN(CCO)c1cccc(C)c1,,inactive,inactive,inactive,inactive,inactive,inactive,inactive,inactive,,inactive,inactive,inactive,inactive,inactive,6.86,inactive,inactive,inactive,inactive
C=COCCOCCOC=C,inactive,,,inactive,inactive,,,,inactive,,,inactive,inactive,inactive,inactive,-1.05,inactive,,,inactive
